From PubChem BioAssay AID1159580 (chemical genetic matrix, 2015)
About 2,000 (36%) of roughly 5,500 compounds were called active. About 18% were inconclusive and are not listed. Rule as the data show it: active = normalized growth mostly below about 0.91 (no sharp cut-off); inconclusive = no clear call, values can overlap the other calls; inactive = mostly above about 0.92. The list shows a part of the results.

Test: chemical genetic growth profiling, strain panel (AID 1159580);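 also: tested at 20 µM; growth read once vehicle control cultures reached saturation at 30 °C; 1 = growth at the plate median or of vehicle wells; lower values mean less growth of the strain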
Settings: growth OD

Measured: normalized growth

COc1cc(OC)c2c(=O)c(O)c(-c3ccc(OC)c(OC)c3)oc2c1
inactive: S. cerevisiae deletion strains, locus YKL068W, hits give low values 0.994 | S. cerevisiae deletion strains, locus YKL085W, strain MDH1 (second series), hits give low values 1.05 | S. cerevisiae deletion strains, locus YKL085W, strain MDH1, hits give low values 1.05 | S. cerevisiae deletion strains, locus YKL160W, strain elf1, hits give low values 0.922 | S. cerevisiae deletion strains, locus YKR026C, strain gcn3, hits give low values 0.959 | S. cerevisiae deletion strains, locus YKR091W, strain srl3, hits give low values 0.953 | S. cerevisiae deletion strains, locus YLL001W, strain dnm1, hits give low values 0.906 | S. cerevisiae deletion strains, locus YLL026W, hits give low values 0.972 | S. cerevisiae deletion strains, locus YLL041C, strain sdh2, hits give low values 0.933 | S. cerevisiae deletion strains, locus YLR102C, strain apc9, hits give low values 0.929 | S. cerevisiae deletion strains, locus YLR113W, strain HOG1, hits give low values 0.944 | S. cerevisiae deletion strains, locus YLR258W, strain gsy2, hits give low values 0.917 | S. cerevisiae deletion strains, locus YLR370C, strain arc18, hits give low values 0.967 | S. cerevisiae deletion strains, locus YLR384C, strain iki3, hits give low values 0.942 | S. cerevisiae deletion strains, locus YML032C, strain rad52, hits give low values 0.91 | S. cerevisiae deletion strains, locus YML120C, strain ndi1, hits give low values 0.948 | S. cerevisiae deletion strains, locus YMR078C, strain ctf18, hits give low values 0.957 | S. cerevisiae deletion strains, locus YMR125W, strain sto1, hits give low values 0.982 | S. cerevisiae deletion strains, locus YMR129W, hits give low values 0.954 | S. cerevisiae deletion strains, locus YMR231W, strain pep5, hits give low values 0.973 | S. cerevisiae deletion strains, locus YNL071W, strain lat1, hits give low values 0.975 | S. cerevisiae deletion strains, locus YNL183C, strain NPR1, hits give low values 0.941 | S. cerevisiae deletion strains, locus YNL248C, strain rpa49, hits give low values 0.951 | S. cerevisiae deletion strains, locus YNL250W, strain rad50, hits give low values 1.01 | S. cerevisiae deletion strains, locus YNL271C, strain bni1, hits give low values 0.922 | S. cerevisiae deletion strains, locus YNL298W, strain CLA4, hits give low values 0.975 | S. cerevisiae deletion strains, locus YNL322C, strain KRE1 (second series), hits give low values 0.961 | S. cerevisiae deletion strains, locus YNR049C, strain mso1, hits give low values 0.968 | S. cerevisiae deletion strains, locus YOL012C, strain htz1 0.232 | S. cerevisiae deletion strains, locus YOR001W, strain rrp6, hits give low values 0.922 | S. cerevisiae deletion strains, locus YOR070C, strain gyp1, hits give low values 0.968 | S. cerevisiae deletion strains, locus YOR080W, strain dia2, hits give low values 0.942 | S. cerevisiae deletion strains, locus YOR231W, strain MKK1, hits give low values 0.991 | S. cerevisiae deletion strains, locus YOR265W, strain rbl2, hits give low values 0.94 | S. cerevisiae deletion strains, locus YOR316C, strain cot1, hits give low values 0.938 | S. cerevisiae deletion strains, locus YPL078C, strain atp4, hits give low values 0.958 | S. cerevisiae deletion strains, locus YPL256C, strain CLN2, hits give low values 0.969 | S. cerevisiae deletion strains, locus YPR119W, strain clb2, hits give low values 0.97 | S. cerevisiae deletion strains, locus YPR141C, strain kar3, hits give low values 0.996
active: S. cerevisiae deletion strains, locus YKL009W, strain mrt4, hits give low values 1.45 [resistant] | S. cerevisiae deletion strains, locus YKL190W, strain CNB1, hits give low values 0.202 | S. cerevisiae deletion strains, locus YKR001C, strain vps1, hits give low values 0.738 | S. cerevisiae deletion strains, locus YLR027C, strain aat2, hits give low values 0.92 | S. cerevisiae deletion strains, locus YLR039C, strain RIC1, hits give low values 0.227 | S. cerevisiae deletion strains, locus YLR058C, strain SHM2, hits give low values 0.295 | S. cerevisiae deletion strains, locus YLR221C, strain rsa3, hits give low values 0.865 | S. cerevisiae deletion strains, locus YLR262C, strain YPT6 (second series), hits give low values 0.655 | S. cerevisiae deletion strains, locus YLR262C, strain YPT6, hits give low values 0.374 | S. cerevisiae deletion strains, locus YLR268W, strain sec22, hits give low values 0.558 | S. cerevisiae deletion strains, locus YLR320W, strain mms22, hits give low values 0.853 | S. cerevisiae deletion strains, locus YLR342W, strain FKS1 (second series), hits give low values 0.341 | S. cerevisiae deletion strains, locus YLR342W, strain FKS1, hits give low values 0.875 | S. cerevisiae deletion strains, locus YLR357W, strain rsc2, hits give low values 0.705 | S. cerevisiae deletion strains, locus YLR371W, strain rom2, hits give low values 0.645 | S. cerevisiae deletion strains, locus YLR418C, strain cdc73, hits give low values 0.559 | S. cerevisiae deletion strains, locus YML016C, strain PPZ1, hits give low values 0.155 | S. cerevisiae deletion strains, locus YML124C, strain tub3, hits give low values 0.845 | S. cerevisiae deletion strains, locus YMR058W, strain fet3, hits give low values 0.35 | S. cerevisiae deletion strains, locus YMR205C, strain PFK2, hits give low values 0.696 | S. cerevisiae deletion strains, locus YMR223W, strain ubp8, hits give low values 0.759 | S. cerevisiae deletion strains, locus YMR307W, strain GAS1, hits give low values 0.381 | S. cerevisiae deletion strains, locus YNL067W, strain RPL9B, hits give low values 0.438 | S. cerevisiae deletion strains, locus YNL153C, strain GIM3, hits give low values 0.446 | S. cerevisiae deletion strains, locus YNL209W, strain ssb2, hits give low values 0.572 | S. cerevisiae deletion strains, locus YNL233W, strain BNI4, hits give low values 0.601 | S. cerevisiae deletion strains, locus YNL307C, strain MCK1, hits give low values 0.893 | S. cerevisiae deletion strains, locus YNR052C, strain pop2, hits give low values 0.761 | S. cerevisiae deletion strains, locus YOL147C, strain pex11, hits give low values 0.813 | S. cerevisiae deletion strains, locus YOR061W, strain CKA2, hits give low values 0.285 | S. cerevisiae deletion strains, locus YOR069W, strain VPS5, hits give low values 0.458 | S. cerevisiae deletion strains, locus YOR083W, strain WHI5, hits give low values 0.884 | S. cerevisiae deletion strains, locus YOR106W, strain vam3, hits give low values 0.616 | S. cerevisiae deletion strains, locus YOR136W, strain idh2, hits give low values 0.871 | S. cerevisiae deletion strains, locus YOR144C, strain elg1, hits give low values 0.788 | S. cerevisiae deletion strains, locus YOR184W, strain ser1, hits give low values 0.683 | S. cerevisiae deletion strains, locus YOR270C, strain vph1, hits give low values 0.716 | S. cerevisiae deletion strains, locus YOR290C, strain snf2, hits give low values 0.817 | S. cerevisiae deletion strains, locus YPL051W, strain arl3, hits give low values 0.763 | S. cerevisiae deletion strains, locus YPL106C, strain sse1, hits give low values 0.784 | S. cerevisiae deletion strains, locus YPL240C, strain hsp82, hits give low values 0.92 | S. cerevisiae deletion strains, locus YPL241C, strain CIN2, hits give low values 0.506 | S. cerevisiae deletion strains, locus YPR163C, strain tif3, hits give low values 0.838 | S. cerevisiae deletion strains, locus YPR167C, strain met16, hits give low values 0.78 | S. cerevisiae deletion strains, strain wtn01, hits give low values 0.66 | S. cerevisiae strains, strain wild type, hits give low values 0.102
